Each structure is given as a SMILES string. Where “and” joins values, the source holds several entries; their conditions need not be identical. Identical values can stand only once. About 83,000 compounds went through this panel and 20% of them were active in at least one assay; those are over-represented in the sample as a whole.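 Percent growth is the endpoint: 0 to 100 indicates growth inhibition (40 means 60% inhibition), 0 means no net growth, and negative values indicate cell death.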 Calls of active or inactive are those of the source. How the source made its calls: active means growth percent below 10; inactive means the rest.

In the assay the test system is MDA-MB-231 breast. The experiment in a line: NCI-60 one-dose screen, 48 h (100 = growth as untreated, 0 = no growth, -100 = all killed). The settings on record: 10 µM unless noted.
As to `COc1ccc2c(c1)c(-c1nc(-c3c[nH]c4c(Cl)nccc34)cs1)cn2C`, the growth was 52.2% (inactive). On to `C[C@]12CCc3c(ccc4cc(O)ccc34)[C@@H]1C[C@H](O)[C@@H]2O`, for which the growth was 79.9% (inactive). Next, `ON=C1CCCCCCCC1`: 107% (inactive) and 123% (inactive). Next, `CCCCCCCCCCCCCCCC[N+](C)(C)CCN(Cc1ccc(OC)cc1)c1ncccn1`: -82.5% (active) and 47.1% (inactive); `Cc1nc2sc(C(=O)Nc3cccc4ncccc34)c(N)c2cc1C(C)O` (centres undefined): 76.1% (inactive); `C=C[C@]1(C)C=C2CC[C@@H]3C(C)(C)C(=O)CC[C@@]3(C)[C@@H]2CC1`: 111% (inactive). For the compound `CC[C@H](C)[C@H](NC(=O)[C@H](CCCCN)NC(=O)[C@H](CCCCN)NC(=O)[C@@H](NC(=O)[C@@H](NC(=O)[C@@H](N)Cc1cnc[nH]1)[C@@H](C)CC)[C@@H](C)CC)C(=O)N[C@@H](CCCNC(=N)N)C(=O)N[C@H](C(=O)N[C@@H](Cc1c[nH]c2ccccc12)C(=O)N[C@@H](Cc1ccc(O)cc1)C(=O)N[C@@H](CCCNC(=N)N)C(=O)N[C@@H](CCCCN)C(=O)N[C@@H](C)C(=O)N[C@@H](Cc1c[nH]c2ccccc12)C(=O)N[C@@H](Cc1cnc[nH]1)C(=O)N[C@H](C(=O)N[C@@H](CC(C)C)C(=O)NCC(=O)N[C@@H](CCCCN)C(=O)N[C@H](C(N)=O)C(C)C)C(C)C)[C@@H](C)O`, the growth is 10.9% (inactive).

Take `CC(=O)N1N=C(c2ccc(F)cc2)CC1c1sc(N(C)Cc2ccccc2)nc1Cl` (centres undefined): the growth is 101% (inactive). As for `Cn1ccnc1CN1CCSC(C(=O)Nc2ccccc2)C1` (centres undefined), the growth is 104% (inactive). For the compound `COc1ccc(/C=C2/C(=O)N=C3N2NC(c2ccccc2)=CN3c2ccccc2)cc1`, the growth was 107% (inactive). The figure for `Cc1oc2c(Cc3ccc(NC(=O)c4ccc(Cl)cc4)cc3)ncnc2c1C(=O)NO` is 108% (inactive); for `CCN1CCN(C(=O)[C@]23CC[C@@H](C)[C@H](C)[C@@H]2C2=CC[C@@H]4[C@@]5(C)CCC(=O)C(C)(C)[C@@H]5CC[C@@]4(C)[C@]2(C)CC3)CC1` it is -28.6% (active).

For the compound `CC/C=C\C/C=C\C[C@H](O)C/C=C1/C(=O)C=C[C@@H]1C/C=C\CCCC(=O)OC`, the growth is -5.48% (active). The figure for `COc1ccc(-c2nnc3n(C)c(=O)c4ccccc4n23)cc1O` is 36.4% (inactive). Turning to `Cc1ccc(NC(=O)c2ccc(CN3CCN(C)CC3)cc2)cc1Nc1nccc(-c2cccnc2)n1`, the growth was 88.8% (inactive) and 81.3% (inactive).

For the compound `OCCN1CCN(CC/C=C2\c3ccccc3Sc3ccc(Cl)cc32)CC1`, the growth was 29.3% (inactive) and 44.8% (inactive). Next, `COc1cc(-c2nn(-c3cccc(NC(=O)CCN4CCN(C)CC4)c3)cc2-c2ccncc2)ccc1Cl`: 39.9% (inactive); `Cc1cnc(C(=O)NNc2nc3sc4c(c3c(=O)[nH]2)C(C)CCC4)cn1` (centres undefined): 42.8% (inactive). The figure for `Cc1nc(-n2[nH]c(=O)ccc2=O)sc1N=Nc1ccccc1` is 102% (inactive); for `CC(=O)c1c(C)nc(SCC(=O)Nc2ccc(Cl)cc2)n1-c1ccc(Cl)cc1` it is 82% (inactive). Next, `C[N+]1=C(/C=C\C=C\c2ccccc2)C(C)(C)c2ccccc21`: 9.89% (active); `COc1cc(/C=C(/c2ccccc2)[N+](=O)[O-])c(OC)c2c1OCO2`: -47.9% (active). Regarding `C=C1C(=O)O[C@H]2[C@H]1CC/C(COC(=O)NCCCCNC(=O)OC/C1=C/CC[C@@]3(C)O[C@H]3[C@H]3OC(=O)C(=C)[C@@H]3CC1)=C\CC[C@@]1(C)O[C@@H]21`, the growth is 24% (inactive). With `COc1ccc(N2CCN(S(=O)(=O)c3oc(-c4ccccc4)nc3C#N)CC2)cc1`, the growth is 77.2% (inactive).

As for `COc1ccc(-c2cc3cnc4ccccc4c3oc2=O)cc1`, the growth is 88.2% (inactive). Next, `CCOC(=O)c1nc2c3ccccc3cnn2c1C(=O)c1ccc(OC)cc1`: 81.7% (inactive).

Regarding `Cc1ccc2c(c1)C(C)Cc1c(ncnc1-n1cnc3cc(C)ccc31)N2C` (centres undefined), the growth is 38.5% (inactive). For `CCN1C(=O)N(c2ccccc2)C2NC(=S)N(/N=C/C=C/c3ccccc3)C21` (centres undefined), the growth was 15.7% (inactive). The figure for `COc1ccc(-c2[nH]c3ccccc3c2-c2ccc(OC)cc2)cc1` is 52.6% (inactive); for `COc1ccc(Cn2cc(C(=O)Nc3cccnc3Nc3ccccc3)nn2)cc1` it is 86.4% (inactive).

Regarding `CSc1nnc(-c2cc3c([nH]c4ccccc43)c(-c3cccc(O)c3)n2)n1-c1ccc(C)cc1`, the growth was 25.7% (inactive).

Take `CN(Cc1ccccc1)c1nc(Cl)c(C2CC(c3ccc4c(c3)OCO4)=NN2c2cc(Cl)cc(Cl)c2)s1` (centres undefined): the growth is 101% (inactive).

As for `COc1ccc(C2Nc3nc(SC)nc(N)c3N=C3c4ccccc4CCC32)cc1` (centres undefined), the growth is 83.5% (inactive). The figure for `CCN(CC)CCOc1ccc(/C(=C(\Cl)c2ccccc2)c2ccccc2)cc1` is 1.62% (active) and 26.1% (inactive); for `O=C1/C(=C/c2ccccc2)CN(C(=O)C(Cl)Cl)C/C1=C\c1ccccc1` it is -3.43% (active); for `Cc1ccc(S(=O)(=O)OC[C@@]2(C)CC[C@]3(C)CC[C@]4(C)C(=CC[C@@H]5[C@@]6(C)CCCNC(C)(C)[C@@H]6CC[C@]54C)[C@@H]3C2)cc1` it is -85.7% (active).

As to `O=C1/C(=C/c2cn(-c3ccccc3)nc2-c2ccccc2)SC(=S)N1c1ccc(Cl)cc1`, the growth was 79.8% (inactive). On to `O=c1ccc2nc(-c3ccccn3)nn(-c3ccccc3)c-2c1`, for which the growth is 68.4% (inactive).

Turning to `C[C@@H]1CC[C@@H]2[C@@H]1[C@H](OC(=O)/C=C/c1ccccc1)[C@]1(c3ccccc3)C[C@@H](NC(=O)CO)[C@@]2(C)O1`, the growth was 96.9% (inactive).

The record behind these values is PubChem BioAssay (NCI).
